Test results taken from PubChem BioAssay AID1159580 (chemical genetic matrix, 2015).
Several values for one entry are separate records, joined by “and”; a condition that tells them apart may be missing. Equal values may be shown once. Hit rate of the full screen: of about 5,500 compounds, about 2,000 (36%) were called active. Inconclusive results (about 18%) are left out. Rule as the data show it: active = normalized growth mostly below about 0.91 (no sharp cut-off); inconclusive = no clear call, values can overlap the other calls; inactive = mostly above about 0.92. This is one part of the list.

Experiment: chemical genetic growth profiling, strain panel (AID 1159580);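 also: tested at 20 µM; growth read once vehicle control cultures reached saturation at 30 °C; 1 = growth at the plate median or of vehicle wells; lower values mean less growth of the strain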
Conditions: S. cerevisiae deletion strains, growth OD

Measured: normalized growth

CCn1cc(C(=O)O)c(=O)c2cc(F)c(N3CCNCC3)cc21
inactive: locus YAL013W, strain DEP1, active compounds read low 1 | locus YAL021C, strain ccr4, active compounds read low 0.967 | locus YAL026C, strain drs2, active compounds read low 0.978 | locus YAL030W, strain snc1, active compounds read low 0.988 | locus YBL061C, strain skt5, active compounds read low 0.991 | locus YBR009C, strain hhf1, active compounds read low 0.983 | locus YBR021W, strain FUR4, active compounds read low 0.905 | locus YBR023C, strain chs3, active compounds read low 0.989 | locus YBR171W, strain sec66, active compounds read low 0.988 | locus YBR229C, strain ROT2, active compounds read low 1.01 | locus YBR231C, strain swc5, active compounds read low 0.986 | locus YBR279W, strain paf1, active compounds read low 0.978 | locus YCL011C, strain gbp2, active compounds read low 0.983 | locus YCL016C, strain dcc1, active compounds read low 0.998 | locus YCL029C, strain bik1, active compounds read low 1 | locus YCL061C, strain MRC1, active compounds read low 0.989 | locus YCL069W, strain vba3, active compounds read low 0.966 | locus YCR088W, strain abp1, active compounds read low 0.992 | locus YDL005C, strain med2, active compounds read low 0.973 | locus YDL035C, strain GPR1, active compounds read low 1 | locus YDL040C, strain nat1, active compounds read low 0.99 | locus YDL074C, strain BRE1, active compounds read low 1.02 | locus YDL101C, strain DUN1, active compounds read low 1 | locus YDL134C, strain PPH21, active compounds read low 0.994 | locus YDL185W, strain tfp1, active compounds read low 0.998 | locus YDL192W, strain arf1, active compounds read low 0.995 | locus YDR001C, strain nth1, active compounds read low 0.98 | locus YDR069C, strain doa4, active compounds read low 0.964 | locus YDR101C, strain arx1, active compounds read low 0.972 | locus YDR137W, strain rgp1, active compounds read low 0.97 | locus YDR159W, strain sac3, active compounds read low 0.948 | locus YDR162C, strain NBP2, active compounds read low 0.997 | locus YDR195W, strain ref2 0.962 | locus YDR297W, strain sur2, active compounds read low 0.992 | locus YDR318W, strain mcm21, active compounds read low 0.995 | locus YDR334W, strain swr1, active compounds read low 0.981 | locus YDR335W, strain msn5, active compounds read low 0.928 | locus YDR388W, active compounds read low 1 | locus YDR392W, strain spt3, active compounds read low 0.873 | locus YDR502C, strain sam2, active compounds read low 1.01 | locus YEL003W, strain gim4, active compounds read low 0.984 | locus YEL037C, strain rad23, active compounds read low 0.976 | locus YEL061C, strain CIN8 (second series), active compounds read low 0.97 | locus YEL061C, strain CIN8, active compounds read low 1.01 | locus YER015W, strain faa2, active compounds read low 0.987 | locus YER016W, strain bim1, active compounds read low 0.986 | locus YER110C, active compounds read low 0.996 | locus YER111C, strain swi4, active compounds read low 0.975 | locus YER155C, strain BEM2 (second series), active compounds read low 0.95 | locus YER155C, strain BEM2, active compounds read low 1.01 | locus YER167W, strain BCK2, active compounds read low 1 | locus YFR010W, strain ubp6, active compounds read low 0.972 | locus YGL078C, strain dbp3, active compounds read low 0.998 | locus YGL086W, strain mad1, active compounds read low 0.992 | locus YGL167C, strain pmr1, active compounds read low 0.985 | locus YGL173C, strain kem1, active compounds read low 0.98 | locus YGL227W, strain vid30, active compounds read low 0.979 | locus YGL240W, strain doc1, active compounds read low 0.973 | locus YGL248W, strain PDE1, active compounds read low 1 | locus YGL253W, strain hxk2, active compounds read low 0.995 | locus YGR078C, strain PAC10, active compounds read low 1 | locus YGR135W, strain pre9, active compounds read low 0.988 | locus YGR229C, strain SMI1, active compounds read low 1.02 | locus YGR252W, strain gcn5, active compounds read low 0.912 | locus YHR013C, strain ard1, active compounds read low 0.928 | locus YHR027C, strain rpn1, active compounds read low 0.987 | locus YHR030C, strain SLT2, active compounds read low 0.999 and 0.974 | locus YHR079C, strain IRE1 (second series), active compounds read low 0.995 | locus YHR079C, strain IRE1, active compounds read low 0.974 | locus YHR094C, strain hxt1, active compounds read low 0.998 | locus YHR129C, strain ARP1, active compounds read low 1 | locus YHR142W, strain chs7, active compounds read low 0.971 | locus YHR200W, strain rpn10, active compounds read low 0.998 | locus YIL066C, strain RNR3, active compounds read low 1.01 | locus YIL073C, strain SPO22, active compounds read low 1 | locus YIL125W, strain kgd1, active compounds read low 1 | locus YIR030C, strain dcg1, active compounds read low 0.999 | locus YJL092W, strain hpr5, active compounds read low 0.982 | locus YJL095W, strain BCK1 (second series), active compounds read low 0.993 | locus YJL095W, strain BCK1, active compounds read low 0.991 and 0.996 | locus YJL115W, strain asf1, active compounds read low 0.976 | locus YJL129C, strain trk1, active compounds read low 0.929 | locus YJL134W, strain LCB3, active compounds read low 1 | locus YJL154C, strain vps35, active compounds read low 0.974 | locus YJL164C, strain tpk1, active compounds read low 0.988 | locus YJL166W, strain qcr8, active compounds read low 1 | locus YJL168C, strain set2, active compounds read low 1 | locus YJL187C, strain SWE1 (second series), active compounds read low 1.01 | locus YJL187C, strain SWE1, active compounds read low 0.985
